Compound activity: PubChem, National Center for Advancing Translational Sciences (NCATS)
The list is not random: actives were taken first. Their share in the collection is about 17%.
TDP1 inh – blocks human tyrosyl-DNA phosphodiesterase 1; Q9NUW8; recombinant TDP1, AlphaScreen DNA substrate cleavage; Potency, µM (doses to about 130 µM), for the others: top-dose activity change, negative = inhibition, most hits filed as inhibitors; 350,000 compounds, 0.28% hits; AID 485290; also: % is scaled to controls: 0 for no effect and ±100 for the full control effect; nearly all actives have a fitted effect of over 40% in size
Target sequence (Q9NUW8 whole entry, looked up): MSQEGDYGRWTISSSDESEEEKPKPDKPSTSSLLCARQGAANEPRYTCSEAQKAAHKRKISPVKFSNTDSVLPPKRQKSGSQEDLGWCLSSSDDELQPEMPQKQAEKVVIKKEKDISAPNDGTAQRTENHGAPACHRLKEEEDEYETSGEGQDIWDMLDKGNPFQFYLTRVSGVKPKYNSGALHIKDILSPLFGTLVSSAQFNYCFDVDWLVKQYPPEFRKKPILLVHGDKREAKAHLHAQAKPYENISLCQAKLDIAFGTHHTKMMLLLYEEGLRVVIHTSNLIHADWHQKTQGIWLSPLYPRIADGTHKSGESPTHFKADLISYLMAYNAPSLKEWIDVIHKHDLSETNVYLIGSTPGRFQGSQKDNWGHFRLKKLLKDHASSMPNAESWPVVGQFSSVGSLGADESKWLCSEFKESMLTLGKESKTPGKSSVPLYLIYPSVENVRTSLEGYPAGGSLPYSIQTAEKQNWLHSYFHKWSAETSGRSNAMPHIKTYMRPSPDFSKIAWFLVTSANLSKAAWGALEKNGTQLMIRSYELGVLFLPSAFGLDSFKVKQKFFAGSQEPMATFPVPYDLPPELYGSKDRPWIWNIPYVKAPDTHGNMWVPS
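E. coli-derived human Tdp1, 1 nM final. Cpd preinc 15 min RT; substrate 15 nM final, 5 min RT; AS bead mix 10 ug/ml final, 10 min RT. Signal loss = tyrosine-FITC cleavage. No-enzyme wells = max signal.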
DT40 TDP1 CPT – growth inhibition of DT40 Tdp1-/-;hTDP1 cells with camptothecin (screen for TDP1 inhibitors) | chicken DT40 Tdp1-/-;hTDP1 cells + 20 nM CPT, ATP luminescence, 48 h | 420,000 compounds, 12% hits | AID 686979 | Potency, µM (titrated, usually from 46.2 µM), for inactives: at the top dose activity change, negative = growth inhibition, actives largely listed as inhibitors; also: % is scaled to controls: 0 for no effect and ±100 for the full control effect; nearly all actives have a fitted effect of over 55% in size
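Chicken DT40 Tdp1-/- cells complemented with human TDP1, 400 cells/well, exposed to compounds plus 20 nM camptothecin for at least 48 h at 37 C; viability read as ATP content by CellTiter-Glo luminescence.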
ClpP mod – qHTS Assay for Activators of ClpP; ATP-dependent Clp protease proteolytic subunit (Bacillus subtilis (strain 168)), P80244; purified B. subtilis ClpP, FRET peptide cleavage, 20 min; Potency, µM (doses to about 57.5 µM), inactives show at the highest dose activity change, negative = active; 340,000 compounds, 1.9% hits; AID 651965, 2013; active = well fitted falling curve with a large enough effect; inconclusive = small, poorly fitted or top-dose-only effect; inactive = no such curve, though single readings can be large or run the other way; also: the source files actives as falling curves though it sought activators and does not explain the sign; nearly all actives have a fitted effect of over 65% in size
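Buffer: 100 mM Tris/HCl pH8, 100 mM KCl, 0.05% low protease BSA, 2.5% glycerol, 0.01% Tween-20. ClpP 10 microg/mL final; 20 min RT; delta FRET normalized to ADEP and DMSO controls.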
TDP1 cell noCPT – qHTS for Inhibitors of human tyrosyl-DNA phosphodiesterase 1 (TDP1): qHTS in cells in absence of CPT | DT40 Tdp1-/- hTDP1 cells, no CPT, ATP luminescence, 48 h | Potency, µM (highest dose often 46.2 µM), inactives show top-dose activity change, negative = growth inhibition, most hits filed as inhibitors | AID 686978, 2013 | 420,000 compounds, 15% hits; also: % is scaled to controls: 0 for no effect and ±100 for the full control effect; nearly all actives have a fitted effect of over 55% in size
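Growth kinetics read by CellTiter-Glo luminescence after ≥48 hr at 37 °C. Cells: DT40 Tdp1-/- stably carrying human TDP1, 400 per well, compound exposure in the absence of CPT (DMSO vehicle).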
Active calls of the source: *; ? = inconclusive; . = not tested or not shown; [ ] = dose if it differs, or a comment. Unless noted, calls follow the shape of the dose curve; as a rule, active = well fitted curve in the direction sought with a large enough effect; inconclusive = small, poorly fitted or top-dose-only effect, or another doubt; inactive = no such curve, though single readings can be large; an effect the other way counts as inactive or inconclusive. Potency is read from the fitted curve at half-maximal effect.

SMILES	TDP1 inh	DT40 TDP1 CPT	ClpP mod	TDP1 cell noCPT
CCCCn1nnnc1C1(C)CCC(=O)N1CCOc1ccccc1 (centres undefined)	.	-19%	-4%	-10%
C=C(C)COc1ccc(-c2[nH]ncc2Oc2cccc(OC)c2)c(O)c1	4%	?	-6%	13µM*
CCOc1ccc(-c2nnc(SCC(=O)Nc3cc(F)ccc3F)o2)cc1	6%	?	6%	?
CCOc1ccc(-c2cc(C(=O)NCCc3ccc(OC)c(OC)c3)c3c(-c4ccc(F)cc4)[nH]nc3n2)cc1	-1%	?	-1%	?
COc1ccc(NC(=O)c2cc(-c3cc(Cl)ccc3C)n[nH]2)c(OC)c1	.	?	-7%	?
CCc1nc2ccc(C(=O)Nc3ccc(NC(C)=O)cc3)cn2c1N(C)C(=O)Cc1ccccc1	.	-21%	-4%	?
CCc1nc(-c2ccc(C)c(S(=O)(=O)N3CCN(c4ccc(C(C)=O)cc4)CC3)c2)no1	-3%	13µM*	?	7.3µM*
O=C(CCC(=O)c1cccs1)NCc1ccccc1Cl	0%	0%	-1%	-1%
COc1cc(C(=O)Nc2cc(C)ccn2)ccc1OCC(=O)N1CCOCC1	0%	-5%	-1%	-1%
Cc1ncc(CO)c(/C=N/NC(=S)Nc2ccc(Cl)c(Cl)c2)c1O	2%	16µM*	-22%	13µM*
Cc1ccccc1NC(=O)Cn1nc(-c2ccccc2)nc(Cc2ccccc2)c1=O	6%	10%	2%	-26%
O=C(NCc1ccccc1)c1cccc(COc2ccccc2Cl)c1	-6%	-15%	-2%	-24%
Cc1ccccc1C(=O)N(Cc1ccc(N(C)C)cc1)Cc1ccco1	11%	?	-1%	18µM*
Cc1cc(C)c(S(=O)(=O)OC[C@H]2C=CC[C@@H](CCC[C@H]3O[C@H](C(=O)OC(C)C)CC[C@@H]3C)O2)c(C)c1	2%	.	.	.
CCOC(=O)Nc1c(C(=O)OC)[nH]c2cc(OC)ccc12	-3%	?	?	21µM*
COc1ccccc1CNCCCCCCNCCCCCCCCNCCCCCCNCc1ccccc1OC	15%[56.1 µM]	13µM*	.	6.5µM*
CC(CCC(C)[n+]1cccc(C#N)c1)[n+]1cccc(C#N)c1 (centres undefined)	.	-8%	0%	-23%
CS(=O)(=O)N1CCC2(CCN(C(=O)Nc3cccc(F)c3)CC2)CC1	.	-6%	.	-26%
CC(=O)NCCCC(=O)NN1C(=S)N(Cc2ccccc2)C(=O)C1CC(=O)Nc1cccc(C)c1 (centres undefined)	5%	-6%	.	2%
CCCc1nc(SCC(=O)Nc2nc3c(s2)CCCC3)c2ccccc2n1	1%	?	0%	-1%
CC(O)CNc1nc2c(c(=O)n(C)c(=O)n2C)n1Cc1cccc(Br)c1 (centres undefined)	5%	?	0%	14µM*
CC(C)C[C@H]1CN(CCCC[C@H]2CNC(=O)C(=O)N2CCC2CCCCC2)C(=O)C(=O)N1CCc1ccccc1	.	?	2%	18µM*
CC(=O)Nc1ccc2c(c1)C(=O)c1cccc(C(=O)O)c1-2	.	4%	-2%	-13%
Cc1ccc(S(=O)(=O)c2nnn3c2nc(NCc2ccccc2Cl)c2sccc23)cc1	-5%	?	-23%	?
CCc1ccc(-c2nc(CN3CCCC(C(=O)NCCc4ccc(OC)c(OC)c4)C3)c(C)o2)cc1 (centres undefined)	9%	23µM*	0%	13µM*
SMILES	TDP1 inh	DT40 TDP1 CPT	ClpP mod	TDP1 cell noCPT
COc1cc(CNc2nccn3ccnc23)cc(OC)c1	.	?	-2%	?
CCOC(=O)C1CCN(C(=O)c2cc3c(-c4ccc(OC)c(OC)c4)nn(C)c3s2)CC1	0%	16µM*	-18%	21µM*
Cc1ccc(C)c(Cn2c(=O)n(Cc3ccccc3)c(=O)c3c2c2cc(C)ccc2n3C)c1	3%	-9%	0%	-17%
CCOc1ccc(CNC(=O)C2CCCN(c3nn4cc(-c5ccc(F)cc5)nc4s3)C2)cc1 (centres undefined)	1%	21µM*	2%	23µM*
COc1ccc(C(=O)C2CCCN(C(=O)/C=C/c3ccccn3)C2)c(C)c1 (centres undefined)	.	-4%	.	?
CC(=O)c1ccc(OCc2cc(C(=O)N3CCCCCCC3)no2)cc1	0%	?	-3%	4.1µM*
CCCCn1nc(C(=O)NCC(c2cccs2)N2CCOCC2)c2ccccc2c1=O (centres undefined)	1%	?	-1%	21µM*
Cc1ccsc1/C=N\NC(=O)CCc1c(C)n[nH]c1C	0%	-1%	.	-8%
COc1ccc(-c2cc(C(=O)OC3CCOC3=O)c3ccccc3n2)cc1 (centres undefined)	-5%	1%	25µM*	-5%
O=C(CCC1CCCN(C(=O)c2ccc3cc[nH]c3c2)C1)N1CCN(c2ccccn2)CC1 (centres undefined)	-1%	16µM*	.	?
O=C1C=C(c2ccc(-c3ccccc3)cc2)C[C@@H](c2ccc(F)cc2)C1	1%	18µM*	-1%	?
CC(C)c1nnc(NC(=O)CCS(=O)(=O)c2nc(-c3cccs3)cc(C(F)(F)F)n2)s1	0%	2.9µM*	134%	4.1µM*
Cn1c(=O)c2c(ncn2CC(=O)N/N=C/C(Br)=C/c2ccccc2)n(C)c1=O	3%	2.3µM*	2%	3.7µM*
CCCCC(CC)CNC(=O)CN1C(=O)CSc2ccc(S(=O)(=O)N3CCOCC3)cc21 (centres undefined)	8%	16µM*	0%	13µM*
COc1ccc(S(=O)(=O)N2CCN(CC(=O)c3[nH]c(C)c(C(C)=O)c3C)CC2)cc1OC	2%	-5%	1%	?
NC(=O)c1ccc[n+]([C@@H]2O[C@H](COP(=O)([O-])OP(=O)(O)OC[C@H]3O[C@@H](n4cnc5c(N)ncnc54)[C@H](O)[C@@H]3O)[C@@H](O)[C@H]2O)c1	.	7%[21.1 µM]	.	-18%[21.1 µM]
Cc1ccc(N(CCC#N)C(=O)COC(=O)C2CCN(S(=O)(=O)c3ccc4c(c3)OCCO4)CC2)cc1	-3%	-10%	-3%	-4%
Cc1cc(CN2CCCC(C(=O)Nc3ccc(-c4nc5ccccc5[nH]4)cc3)C2)n[nH]1 (centres undefined)	6%[56.1 µM]	18µM*	3%	?
Cn1c(Oc2ccc(Cl)cc2)c(C=O)c2ccccc21	-3%	?	-10%	26µM*
Cc1cccnc1Nc1nc(-c2ccccn2)cs1	12%	0.13µM*	-1%	0.15µM*
COCC1CCCN(C(=O)c2ccc3nc(Cc4cccc(Cl)c4)oc3c2)C1 (centres undefined)	4%	26µM*	2%	15µM*
CNC(=O)[C@@H]1C[C@H](Sc2nc3ccccc3[nH]2)CN1Cc1cccc(C(F)(F)F)c1	.	-24%	.	-21%
